Records with an inconclusive call do not appear. The source made the active and inactive calls. Unless noted, calls follow the shape of the dose curve; as a rule, active = well fitted curve in the direction sought with a large enough effect in the repeat runs; inconclusive = weak or mixed curves; inactive = no such curve, though single readings can be large; an effect the other way counts as inactive or inconclusive.
Key:
[1] = target: Luciferin 4-monooxygenase (Photinus pyralis) (UniProt P08659); test: qHTS assay to identify small molecule inhibitors of firefly luciferase (AID 1224835); also: nearly all actives have a fitted effect of over 25% in size
Chain of Luciferin 4-monooxygenase (Photinus pyralis) (P08659 whole entry, looked up): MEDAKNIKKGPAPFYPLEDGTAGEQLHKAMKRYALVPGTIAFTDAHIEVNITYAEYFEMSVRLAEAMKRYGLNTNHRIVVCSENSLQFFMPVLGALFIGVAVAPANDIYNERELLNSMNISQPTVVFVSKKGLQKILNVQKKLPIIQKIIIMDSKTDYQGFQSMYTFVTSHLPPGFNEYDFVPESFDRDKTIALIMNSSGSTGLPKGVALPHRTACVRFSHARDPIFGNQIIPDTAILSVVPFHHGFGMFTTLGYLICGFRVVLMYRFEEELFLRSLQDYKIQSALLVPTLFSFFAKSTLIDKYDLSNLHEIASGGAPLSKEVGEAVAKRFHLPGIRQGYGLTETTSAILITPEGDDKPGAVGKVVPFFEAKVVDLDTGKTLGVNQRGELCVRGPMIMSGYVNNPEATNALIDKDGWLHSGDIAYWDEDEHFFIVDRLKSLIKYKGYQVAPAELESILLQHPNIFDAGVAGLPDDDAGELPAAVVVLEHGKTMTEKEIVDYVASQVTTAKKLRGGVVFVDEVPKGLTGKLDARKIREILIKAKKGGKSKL
Procedure, shortened: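 Quantitative HTS format; KM concentrations of both substrates. Purified P. pyralis FLuc activity quantified from luminescence images.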

[2] = qHTS assay to identify small molecule agonists of the constitutive androstane receptor (CAR) signaling pathway - cell viability counter screen (AID 1224836); also: nearly all actives have a fitted effect of over 45% in size
Procedure, shortened: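 Fluorescence from CellTiter-Fluor indicates live cells after 23 h exposure. The human hepatoma line expresses hCAR and a CYP2B6-2.2kb reporter. Incubation medium contains 0.75 uM PK11195 (final).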

[3] = qHTS assay to identify small molecule antagonists of the constitutive androstane receptor (CAR) signaling pathway - cell viability counter screen (AID 1224837); also: nearly all actives have a fitted effect of over 45% in size
Procedure, shortened: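 Fluorescence from CellTiter-Fluor served as the viability signal. Human hepatoma HepG2 cells stably bearing hCAR and CYP2B6-2.2kb received compound plus CITCO (50 nM final) for 23 hr.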

[4] = target: Nuclear receptor subfamily 1 group I member 3 (Homo sapiens) (UniProt Q14994); test: qHTS assay to identify small molecule agonists of the constitutive androstane receptor (CAR) signaling pathway (AID 1224839);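 also: HepG2 cells stably carrying human CAR and a CYP2B6 luciferase reporter; nearly all actives have a fitted effect of over 15% in size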
Chain of Nuclear receptor subfamily 1 group I member 3 (Homo sapiens) (Q14994 whole entry, looked up): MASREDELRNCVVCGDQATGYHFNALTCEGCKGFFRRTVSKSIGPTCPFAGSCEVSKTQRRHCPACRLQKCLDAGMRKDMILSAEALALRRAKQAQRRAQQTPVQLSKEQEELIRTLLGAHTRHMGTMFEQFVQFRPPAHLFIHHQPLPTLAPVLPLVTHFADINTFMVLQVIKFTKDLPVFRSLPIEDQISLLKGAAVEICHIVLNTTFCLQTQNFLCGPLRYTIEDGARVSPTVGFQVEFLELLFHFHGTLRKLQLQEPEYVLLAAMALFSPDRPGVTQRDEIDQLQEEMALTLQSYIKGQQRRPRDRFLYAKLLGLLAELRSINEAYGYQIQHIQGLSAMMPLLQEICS
Procedure, shortened: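 Stable hCAR/CYP2B6-2.2kb HepG2 line in DMEM with 10% FBS; compounds (15 concentrations) and 0.75 uM PK11195 final, 24 h at 37 C/5% CO2, then ONE-Glo luminescence after 30 min.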

[5] = qHTS assay to identify small molecule antagonists of the estrogen related receptor signaling pathway with the pleiotropic PPARgamma coactivator (PGC) from Tox21 10K library - cell viability counter screen (AID 1224840; active = well fitted cell-killing curve with a large enough effect in the repeat runs, not every such curve was filed as active; also: nearly all actives have a fitted effect of over 40% in size)
Procedure, shortened: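 Compounds in DMSO, alongside positive and negative controls, were pinned onto PGC/ERR cells (2,000 per well). Exposure lasted 17.5 hours at 37 C, followed by a 30-minute CellTiter-Fluor incubation and fluorescence reading.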

[6] = target: Thyrotropin receptor (Homo sapiens) (UniProt P16473); test: qHTS assay to identify small molecule agonists of the thyroid stimulating hormone receptor (TSHR) signaling pathway (AID 1224843; calls by dose curve; also: nearly all actives have a fitted effect of over 45% in size)
Chain of Thyrotropin receptor (Homo sapiens) (P16473 whole entry, looked up): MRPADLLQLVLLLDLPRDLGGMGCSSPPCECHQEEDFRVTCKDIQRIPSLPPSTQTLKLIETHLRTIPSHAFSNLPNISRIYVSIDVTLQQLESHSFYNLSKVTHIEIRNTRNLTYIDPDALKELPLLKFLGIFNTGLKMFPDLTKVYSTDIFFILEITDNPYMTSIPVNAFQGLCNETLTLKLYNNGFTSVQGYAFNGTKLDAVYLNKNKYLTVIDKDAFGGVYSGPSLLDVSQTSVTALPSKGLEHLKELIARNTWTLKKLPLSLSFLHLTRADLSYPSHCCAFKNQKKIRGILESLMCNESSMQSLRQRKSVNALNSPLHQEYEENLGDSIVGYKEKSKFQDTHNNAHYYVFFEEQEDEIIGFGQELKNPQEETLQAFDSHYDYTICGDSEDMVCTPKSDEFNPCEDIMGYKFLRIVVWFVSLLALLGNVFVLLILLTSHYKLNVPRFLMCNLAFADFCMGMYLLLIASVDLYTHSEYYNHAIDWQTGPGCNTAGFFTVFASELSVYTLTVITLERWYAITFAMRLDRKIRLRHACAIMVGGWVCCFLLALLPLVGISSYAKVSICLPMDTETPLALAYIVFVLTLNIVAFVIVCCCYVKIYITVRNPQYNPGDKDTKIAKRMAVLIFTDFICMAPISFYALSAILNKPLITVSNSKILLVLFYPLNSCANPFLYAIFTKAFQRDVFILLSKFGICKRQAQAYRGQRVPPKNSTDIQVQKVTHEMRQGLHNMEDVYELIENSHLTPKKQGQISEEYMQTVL
Procedure, shortened: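 TSHR-expressing HEK293 cells (800 per well) were exposed to compounds for 30 min at room temperature. cAMP was then detected by HTRF competition with cAMP-d2 and anti-cAMP cryptate, read after 1 h at room temperature. Fifteen concentrations, triplicate.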

[7] = qHTS assay to identify small molecule agonists of the hypoxia (HIF-1) signaling pathway - cell viability counter screen (AID 1224844; calls by dose curve; also: nearly all actives have a fitted effect of over 50% in size)
Procedure, shortened: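 Luminescent ATP content (CellTiter-Glo, 30 min, room temperature) served as the viability measure in HRE-bla ME-180 cells exposed to compounds for 17 hrs in low-serum medium (0.5% dialyzed FBS).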

[8] = qHTS assay to identify small molecule agonists of H2AX (AID 1224845; active = well fitted activation curve with a large enough effect in the signal ratio in the repeat runs, not every such curve was filed as active; the % refers to the signal ratio)
Procedure, shortened: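 Wild-type CHO-K1 cells plated overnight, then exposed 3 hr at 37C to compounds at 15 concentrations (0.76% DMSO). Lysed, then HTRF anti-pH2AX(S139)-cryptate/anti-H2AX-d2 detection after 24 hr at room temperature; emissions 665 and 620 nm.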

[9] = qHTS assay to identify small molecule agonists of the hypoxia (HIF-1) signaling pathway (AID 1224846; active = well fitted activation curve with a large enough effect in the signal ratio in the repeat runs, not every such curve was filed as active; the % refers to the signal ratio)
Procedure, shortened: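 Measured by blue/green FRET after loading CCF4-AM: beta-lactamase expressed from a hypoxia response element in ME-180 cells. Test agents were delivered in DMSO and left 17 hrs; cells had been plated 5 hrs earlier in low-serum (0.5% dialyzed FBS) medium.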

[10] = qHTS assay to identify small molecule agonists of H2AX - cell viability counter screen (AID 1224847; calls by dose curve; also: top concentration of the series differs between compounds; nearly all actives have a fitted effect of over 30% in size)
Procedure, shortened: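 Viability of CHO-K1 (wild type) cells after 3 hr compound exposure was measured by CellTiter-Glo luminescence.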

[11] = qHTS RealTime-Glo MT Cell Viability Assay in HepG2 cells - 24 hour (AID 1224867); also: nearly all actives have a fitted effect of over 50% in size
Procedure, shortened: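 HepG2 suspension premixed with RealTime-Glo reagents is plated at 600 cells per well and left 5 h at 37 C/5% CO2. Compounds in DMSO then go in, and bioluminescence reflecting viable cell number is recorded over 40 h.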

[12] = qHTS RealTime-Glo MT Cell Viability Assay in HEK293 cells - 32 hour (AID 1224868); also: top concentration of the series differs between compounds; nearly all actives have a fitted effect of over 50% in size
Procedure, shortened: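 Reads taken at 0, 8, 16, 24, 32 and 40 h from the same wells. HEK293 cells (600/well) carried RealTime-Glo reagents from seeding, with compound added after a 5 h settle at 37 C.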

[13] = A CellTox Green Cytotoxicity Assay to monitor cytotoxicity in HEK293 cells - 0 hour (AID 1224869); also: nearly all actives have a fitted effect of over 50% in size
Procedure, shortened: (§1)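 Each value comes from one timepoint of a single continuous run in which HEK293 cells with CellTox Green were exposed to compound for up to 40 h at 37 C, dye fluorescence rising with cell death.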

[14] = qHTS RealTime-Glo MT Cell Viability Assay in HepG2 cells - 40 hour (AID 1224870); also: nearly all actives have a fitted effect of over 50% in size
Procedure, shortened: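 HepG2 cells mixed with RealTime-Glo MT reagents (NanoLuc plus cell-permeant prosubstrate) were seeded at 600 cells/well, incubated 5 h at 37 C/5% CO2, then pinned with compounds in DMSO; nonlytic luminescence tracked viability during 40 h treatment.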

[15] = A CellTox Green Cytotoxicity Assay to monitor cytotoxicity in HEK293 cells - 40 hour (AID 1224871); also: nearly all actives have a fitted effect of over 45% in size
Procedure, shortened: as §1

[16] = qHTS assay to identify small molecule antagonists of the estrogen related receptor signaling pathway with the pleiotropic PPARgamma coactivator (PGC) from Tox21 10K library (AID 1224841; call rule not given here)
Procedure, shortened: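 Compound exposure ran 18 hours at 37 C in PGC/ERR cells (2,000/well) that had first rested 6 hours in a 37 C/5% CO2 incubator. Luciferase activity was then detected with One-Glo after a 30-minute room-temperature step.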

[17] = qHTS assay to identify small molecule agonists of the estrogen related receptor signaling pathway with the pleiotropic PPARgamma coactivator (PGC) from Tox21 10K library (AID 1224842); also: nearly all actives have a fitted effect of over 15% in size
Procedure, shortened: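 PGC/ERR reporter cells (NTP line) were seeded 2,000 per well, rested 6 h at 37 C/5% CO2, then pin-dosed with compounds in DMSO for 18 h at 37 C; luciferase read by One-Glo luminescence after 30 min at room temperature.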

[18] = qHTS assay to identify small molecule antagonists of the estrogen related receptor (ERR) signaling pathway from Tox21 library (AID 1224848); also: nearly all actives have a fitted effect of over 50% in size
Procedure, shortened: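 Cells: ERR line, 2,000/well; 6 h preincubation 37 C/5% CO2. Cpd in DMSO via pin tool; 18 h, 37 C. ONE-Glo, 30 min RT, luminescence.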

[19] = qHTS assay to identify small molecule agonists of the estrogen related receptor (ERR) signaling pathway from Tox21 library (AID 1224849; calls by dose curve; also: nearly all actives have a fitted effect of over 15% in size); details: ERR reporter cell line, ONE-Glo luciferase, 18 h; at 92.4 µM (top of the series) unless noted
Procedure, shortened: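 We plated ERR reporter cells, waited 6 h, added compounds in DMSO by pin tool and incubated them 18 h at 37 C. ONE-Glo was then added and luminescence read after 30 min.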

[20] = target: Nuclear receptor subfamily 1 group I member 3 (Homo sapiens) (UniProt Q14994); test: qHTS assay to identify small molecule antagonists of the constitutive androstane receptor (CAR) signaling pathway (AID 1224838);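 also: HepG2 cells stably expressing hCAR with CYP2B6 luciferase reporter stimulated by CITCO; nearly all actives have a fitted effect of over 40% in size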
Procedure, shortened: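 Quantitative HTS in double-stable HepG2-CYP2B6-hCAR cells. After 4 h plating, cells get compound (15 concentrations) and CITCO at 50 nM final, incubate 24 h at 37 C, then ONE-Glo luminescence is read.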
% is scaled to controls: 0 for no effect and ±100 for the full control effect.

CN(C)C(=O)CNC(=O)Cc1ccccc1
inactive: Potency [1] | Potency [2] | Potency [3] | Potency [4] | outcome [5] | Potency [6] | outcome [7] | outcome [8] | outcome [9] | Potency [10] | outcome [11] | Potency [12] | outcome [13] | outcome [14] | Potency [15]

CC1(C)S[C@@H]2[C@H](N=CN3CCCCCC3)C(=O)N2[C@H]1C(=O)O
inactive: Potency [1] | Potency [2] | Potency [3] | Potency [4] | outcome [5] | Potency [6] | outcome [7] | outcome [8] | outcome [9] | outcome [11] | Potency [12] | outcome [14] | Potency [15]

CC(C)OC(=O)CCCCC(=O)OC(C)C
inactive: Potency [1] | Potency [2] | Potency [3] | outcome [5] | Potency [6] | outcome [7] | outcome [8] | outcome [9] | Potency [10] | outcome [11] | Potency [12] | outcome [13] | outcome [14] | Potency [15]

CC(C)CC(C)CC(C)CC(C)COC(=O)c1ccccc1C(=O)OCC(C)CC(C)CC(C)CC(C)C (stereo not drawn)
inactive: Potency [1] | Potency [2] | Potency [3] | outcome [5] | Potency [16] | outcome [17] | Potency [6] | outcome [7] | outcome [8] | outcome [9] | Potency [10] | Potency [18] | activity change, positive = activation [19] -6.15% | outcome [11] | Potency [12] | outcome [13] | outcome [14] | Potency [15]

CCCCC(CC)COCCO (stereo not drawn)
inactive: Potency [1] | Potency [2] | outcome [20] | outcome [5] | Potency [16] | outcome [17] | Potency [6] | outcome [7] | outcome [8] | outcome [9] | activity change, positive = activation [19] 5.52% | outcome [11] | Potency [12] | outcome [13] | Potency [15]

CCN1CCc2nc(N)oc2CC1
inactive: Potency [1] | Potency [2] | Potency [4] | outcome [5] | Potency [6] | outcome [7] | outcome [8] | Potency [10] | outcome [11] | Potency [12] | outcome [13] | Potency [15]

NS(=O)(=O)c1ccc(NC(=O)CCC(=O)O)cc1
inactive: Potency [1] | Potency [2] | outcome [5] | Potency [6] | outcome [7] | outcome [8] | outcome [9] | Potency [10] | outcome [11] | Potency [12] | outcome [13] | outcome [14] | Potency [15]

CC(C(=O)O)c1ccc2c(c1)CC(=O)c1ccccc1S2 (stereo not drawn)
inactive: Potency [1] | Potency [2] | outcome [20] | Potency [4] | outcome [5] | Potency [16] | outcome [17] | Potency [6] | outcome [7] | outcome [9] | Potency [10] | Potency [18] | activity change, positive = activation [19] 4.13% [at 42.5 µM] | outcome [11] | Potency [12] | outcome [13] | outcome [14] | Potency [15]
